From PubChem BioAssay (EPA / NIEHS) come the findings set out here.

Molecules are shown by their SMILES. Calls of active or inactive are those of the source. Rule for the calls: active = hit-call score of the fitted dose curve at least 0.9, where 1 is the maximum; inactive = score below 0.9.

Read-out in this assay: Decorin, DCN (gene 1634)
As to the kind of experiment: BSK_MyoF_Decorin: BioMAP Diversity Plus: MyoF Assay for Decorin Biomarker Activity (AID 2284265). To be noted: primary human lung fibroblasts. The procedure:
BSK_MyoF is a cell-based, multiplexed-readout assay that uses lung fibroblasts, […], with measurements taken at 24 hours after chemical dosing in a microplate: 96-well plate.BSK_MyoF_Decorin is an assay component measured in the BSK_MyoF assay. It measures Decorin antibody related to regulation of gene expression using ELISA technology.Data from the assay component BSK_MyoF_Decorin was analyzed at the endpoint, BSK_MyoF_Decorin, in the positive analysis fitting direction relative to DMSO as the negative control and baseline of activity. Using a type of binding reporter, gain or loss-of-signal activity can be used to understand protein changes. To generalize the intended target to other relatable targets, this assay endpoint is annotated to the 'cell adhesion molecules' intended target family, where the subfamily is 'decorin'.
The levels of cell surface (or secreted, indicated by the prefix "s") biomarker endpoints were measured by ELISA. Overt cytotoxicity to cells in confluent adherent cultures (all systems other than the BT system) was assessed by measuring total protein levels using sulforhodamine B (SRB) staining in parallel cultures at the time of biomarker measurements, indicated as SRB endpoints. For proliferation assays for adherent cell types, individual cell types are cultured at sub-confluence and relative cell numbers quantified by SRB staining at time points optimized for each system (48 h: 3C and CASM3C systems; 72 h: BT and HDF3CGF systems; 96 h: SAg system). SRB was performed by staining cells with 0.1% SRB after fixation with 10% TCA and reading wells at 560 nm.Viability and proliferation of PBMC (T cells) was quantified by Alamar Blue reduction for the SAg and BT systems. For PBMC viability (referred to as PBMC Cytotoxicity within the assay endpoint names), cells were plated (75,000/well in a 96-well plate) and then chemical samples added for 1 h before addition of activators, SEB and TSST-1 (20 ng/mL final concentration each). Cells were incubated for 90 h. Then, Alamar Blue (20 uL/well) (Invitrogen, Cat DAL1100) was added for 6 h, and the plates were read with a fluorescence microplate reader at 546/580 nm (excitation/emission). For PBMC proliferation, cells were plated and activated as above but incubated for only 16 h prior to addition of Alamar Blue. Plates were read after 6 h.
On to `Cc1ccc2n[nH]nc2c1`, for which the result was inactive. Consider `O=C(O)c1cn(C2CC2)c2cc(N3CCNCC3)c(F)cc2c1=O`, for which the result was inactive. On the same count and under the same terms, under `CC(=O)/C=C/C1=C(C)CCCC1(C)C` stands “inactive”. `CC1CCC(C(C)CS)CC1S` (stereo not drawn): the AC50 was 10.1 µM (active).

Consider `CC(C)c1ccc(C(C)C)cc1`, for which the outcome was inactive. On to `O=C=NC1CCC(CC2CCC(N=C=O)CC2)CC1` (stereo not drawn), for which the result was inactive. Regarding `CC(=O)O[C@]1(C(C)=O)CC[C@H]2[C@@H]3C[C@H](C)C4=CC(=O)CC[C@]4(C)[C@H]3CC[C@@]21C`, the outcome was inactive. The same measure, in the same setting: under `CCCCCCCCCC=O` stands “inactive”; under `O=C(O)C[C@H](O)C[C@H](O)/C=C/c1c(C2CC2)nc2ccccc2c1-c1ccc(F)cc1`, “inactive”; under `BrC1CCC(Br)C(Br)CCC(Br)C(Br)CCC1Br` (stereo not drawn), “inactive”. Regarding `O=C1CCCCCCCCCCCCCCO1`, the result was inactive. Still for that read-out and setting: under `CC1COc2ccccc2N1C(=O)C(Cl)Cl` (stereo not drawn) stands “inactive”; under `CC(=O)Nc1ccccc1O`, “inactive”; under `CCCCC(CC)COC(=O)/C=C\C(=O)OCC(CC)CCCC` (stereo not drawn), “inactive”. As for `O=[N+]([O-])c1cc(C(F)(F)F)ccc1Cl`, the outcome was inactive. As to `CN(CCOc1ccc(CC2SC(=O)NC2=O)cc1)c1ccccn1` (stereo not drawn), the outcome was inactive. As for `c1ccc2c(c1)c1cccc3ccc4cccc2c4c31`, the result was inactive.

In the case of `C=C[Si](OCC)(OCC)OCC`, the outcome was inactive.

For `CCCCC/C=C/C=C/C=O`, the half-maximal activity concentration (AC50) was 20 µM (active). With `CC(C)(COC(=O)c1ccccc1)COC(=O)c1ccccc1`, the result was inactive.

Take `CNC[C@H](O)c1cccc(O)c1`: the result was inactive.

As to `c1ccc2sc(SN(C3CCCCC3)C3CCCCC3)nc2c1`, the result was inactive. Take `O=P(c1ccccc1)(c1ccccc1)c1ccccc1`: the result was inactive.

Consider `N#Cc1ccc(CC(=NNC(=O)Nc2ccc(OC(F)(F)F)cc2)c2cccc(C(F)(F)F)c2)cc1`, for which the result was inactive.

Consider `CCn1c2ccccc2c2cc(N)ccc21`, for which the result was inactive. The same measure, in the same setting: then `O=C(O)c1cn(-c2ccc(F)cc2)c2cc(N3CCNCC3)c(F)cc2c1=O`, with “inactive”; and `CCc1c(C)cc(N)c(CC)c1N`, with “inactive”; and `CCCCC(CC)COCCC#N` (stereo not drawn), with “inactive”. Take `O=C1OC2(c3cc(Br)c(O)c(Br)c3Oc3c2cc(Br)c(O)c3Br)c2c(Cl)c(Cl)c(Cl)c(Cl)c21`: the AC50 is 13.2 µM (active).

For `Cc1ccc(Nc2ccc(O)c3c2C(=O)c2ccccc2C3=O)cc1`, the result was inactive.

Consider `Cc1ccc(O)c(C(C)(C)C)c1`, for which the result was inactive. In the case of `CCCCCCCCCCCCCCCCCC(=O)OCC(CC)CCCC` (stereo not drawn), the result was inactive. The same measure, in the same setting: under `C#C[C@]1(O)CC[C@H]2[C@@H]3CCC4=Cc5oncc5C[C@]4(C)[C@H]3CC[C@@]21C` stands “inactive”; under `CC(C)Oc1ccccc1O`, “inactive”. Still for that read-out and setting: then `CCCCCCCCC=O`, with “inactive”. On the same count and under the same terms, then `COC(=O)c1ccc(C)cc1`, with “inactive”. As for `Nc1cc([N+](=O)[O-])ccc1Cl`, the result was inactive. In the case of `C=C(C)C(=O)O[C@H]1C[C@@H]2CC[C@@]1(C)C2(C)C`, the AC50 was 31.7 µM (active).

By AC50 is commonly meant the midpoint of the concentration-response curve, whichever way the signal moves.
